# Source: PubChem BioAssay (EPA / NIEHS)
# Records with an inconclusive call do not appear. Activity calls are given as the source filed them. How the source made its calls, unless noted: active means hit-call score of the fitted dose curve at least 0.9, where 1 is the maximum; inconclusive means response in the unintended direction; inactive means score below 0.9.
# Assays:
# [1] = CEETOX_H295R_MTT_cell_viability: Viability Assessment in the CeeTox HT-H295R MTT Assay (AID 2283718; active means hit-call score of the fitted dose curve at least 0.9, where 1 is the maximum; inactive means score below 0.9;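 on AC50: curve fitted both ways so AC50 may mark viability loss or gain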)
# Summary of the method: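 Human H295R adrenal cells, prestimulated 48 h with 10 uM forskolin, were exposed 48 h to chemicals in 0.1% DMSO. Viability was measured in the same wells by MTT (0.5 mg/ml, 4 h, 37 C), absorbance 570/650 nm, as percent of controls.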
# [2] = Tanguay_ZF_120hpf_ActivityScore_legacy: (Legacy) Oregon State University Tanguay Lab 120 Hour Post-fertilization zebrafish Assay Score for Activity (AID 2283742);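 on AC50: dechorionated Tropical 5D wild-type zebrafish embryos held singly per well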
# Summary of the method: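 Dechorionated 5D embryos, one per well, static exposure 6–120 hpf, 28C, sealed and dark; final DMSO 0.64% (vol/vol). Brightfield binary scoring of mortality plus 18 endpoints; gain-of-signal fit versus DMSO baseline.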
# [3] = tested on: chicken Androgen Receptor (AR), gene 422165; assay: ATG_chAR_XSP1: Attagene TRANS-FACTORIAL Multi-Species (XSP1) HepG2 Assay for chicken Androgen Receptor (AR) (AID 2283768)
# Summary of the method: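 Reporter mRNA read by RT-PCR with fluorescent labelling and capillary electrophoresis 24 h after chemical dosing of transiently transfected HepG2 cells. Chicken AR-Gal4 chimera, partially stimulated with 3 nM 6-alpha-fluorotestosterone; activity fitted upward relative to DMSO.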
# [4] = tested on: frog Androgen Receptor (AR), gene 399456; assay: ATG_frAR_XSP1: Attagene TRANS-FACTORIAL Multi-Species (XSP1) HepG2 Assay for frog Androgen Receptor (AR) (AID 2283770)
# Experimental: ATG_XSP1_multi-species_TRANS is a cell-based, multiplexed assay created by modifying the existing Attagene TRANS-FACTORIAL system to include a panel of nuclear receptors from some or all the following species: human (Homo sapiens), mouse (Mus musculus), frog (Xenopus laevis), zebrafish (Danio rerio), chicken (Gallus gallus), and turtle (Chrysemys picta). The ECOTOX-FACTORIAL format uses HepG2, a human liver cell line, with measurements taken at 24 hours after chemical dosing in a 24-well plate. Xsp1 included 3 nM 6-alpha-fluorotestosterone to partially stimulate the androgen receptor.ATG_frAR_XSP1 is one of 29 assay components measured or calculated from the ATG_XSP1_multi-species_TRANS assay. It is designed to make measurements of mRNA induction, a form of inducible reporter, as detected with fluorescence intensity signals by Reverse transcription polymerase chain reaction (RT-PCR) and Capillary electrophoresis technology.The assay endpoint ATG_frAR_XSP1 was analyzed in the positive analysis fitting direction relative to DMSO as the negative control and baseline of activity. […] Furthermore, this assay endpoint can be referred to as a primary readout, because this assay has produced multiple assay endpoints where this one serves a reporter gene function. […]
# [5] = tested on: zebrafish Androgen Receptor (AR), gene 100005148; assay: ATG_zfAR_XSP1: Attagene TRANS-FACTORIAL Multi-Species (XSP1) HepG2 Assay for zebrafish Androgen Receptor (AR) (AID 2283771)
# Summary of the method: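 Gain-of-signal versus DMSO was measured as reporter transcripts quantified by RT-PCR, fluorescent labelling and capillary electrophoresis after 24 h chemical exposure. The cells were HepG2 expressing a chimeric zebrafish AR-GAL4, co-stimulated with 3 nM 6-alpha-fluorotestosterone.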
# [6] = tested on: zebrafish Estrogen Receptor (ESR2B), gene 317733; assay: ATG_zfER2b_XSP1: Attagene TRANS-FACTORIAL Multi-Species (XSP1) HepG2 Assay for zebrafish Estrogen Receptor (ESR2B) (AID 2283773)
# Summary of the method: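 Multiplexed TRANS format in transfected HepG2 liver cells, chimeric NR-Gal4 from zebrafish ESR2B. 24 h dosing; medium contains 3 nM 6-alpha-fluorotestosterone. mRNA induction by RT-PCR/CE, positive direction vs DMSO.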
# [7] = tested on: frog Estrogen Receptor (ESR2), gene 100174814; assay: ATG_frER2_XSP1: Attagene TRANS-FACTORIAL Multi-Species (XSP1) HepG2 Assay for frog Estrogen Receptor (ESR2) (AID 2283774)
# Summary of the method: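 HepG2, transient MRTU transfection (GAL4-UAS reporters, exogenous NR-Gal4 chimeras); 24 h compound exposure; 3 nM 6α-fluorotestosterone co-added; total RNA → RT-PCR → 6-FAM primer extension → HpaI → CE. Positive direction vs DMSO.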
# [8] = STM_H9_OrnithineISnorm_perc: Stemina devTOX quickPredict H9 human embryonic stem cell (hESC)-based Assay for Ornithine (ORN) Metabolite Biomarker, Normalized (AID 2283712; active means hit-call score of the fitted dose curve at least 0.9, where 1 is the maximum; inactive means score below 0.9;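 further: ornithine released into spent medium during last day measured by mass spectrometry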)
# Summary of the method: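 Metabolite endpoint from spent media of pluripotent H9 cells treated 72 h with daily re-feeding; ornithine measured by UPLC-HRMS against its 13C spike-in and referenced to the median 0.1% DMSO vehicle response.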
# [9] = STM_H9_CystineISnorm_perc: Stemina devTOX quickPredict H9 human embryonic stem cell (hESC)-based Assay for Cystine (CYSS) Metabolite Biomarker, Normalized (AID 2283713; active means hit-call score of the fitted dose curve at least 0.9, where 1 is the maximum; inactive means score below 0.9)
# Summary of the method: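 Normalized cystine level in conditioned medium from the final 24h of a 72h treatment of pluripotent H9 cells (daily media and compound renewal). Quantified by UPLC-HRMS with C13-labeled internal standard; scaled to median of 0.1% DMSO vehicle wells.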
# [10] = STM_H9_OrnCyssISnorm_ratio: Stemina devTOX quickPredict H9 human embryonic stem cell (hESC)-based Assay for Ornithine (ORN):Cystine (CYSS) Ratio (AID 2283714)
# Summary of the method: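 UPLC-HRMS of spent media: ORN/CYSS ratio of internal-standard-normalized percentages, DMSO (0.1%) baseline. Pluripotent H9 hESCs, 72h exposure, daily re-dosing with fresh media; last 24h media collected.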
# [11] = ArunA_Migration_hNP: ArunA Biomedical's Oris Neuroprogenitor (hNP) Cell Migration Assay (AID 2283754)
# Summary of the method: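 Readout is calcein-AM fluorescence (ex494/em517) of cells migrating into the detection zone, relative to DMSO. hNP1 cells (H9-derived) grown on Matrigel behind stoppers 16 h, then stoppers pulled and chemical applied 72 h; cytochalasin D as control.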
# [12] = ArunA_Migration_hNC: ArunA Biomedical's Oris Neural Crest (hNC) Cell Migration Assay (AID 2283755)
# Summary of the method: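 Calcein-AM fluorescence (ex494 nm/em 517 nm) in the stopper-defined detection zone quantifies migration of hNC cells after 72 h chemical exposure; 60,000 cells/well plated on Matrigel with LIF and bFGF, 16 h pre-incubation. DMSO baseline.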
# [13] = ArunA_NOG_NucleusCount: ArunA Biomedical's Neurite Outgrowth (NOG) Assay for Nucleus Count (AID 2283756)
# Summary of the method: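 Viable neuron count, from Hoechst nuclei passing size and intensity gates, imaged at 20x on differentiated H9-derived human neurons. Exposure lasted 48 h from seeding; activity was scored relative to DMSO.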
# [14] = ArunA_NOG_NeuriteLength: ArunA Biomedical's Neurite Outgrowth (NOG) Assay for Neurite Length (AID 2283757)
# Summary of the method: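 Total neurite length per neuron, from traced βIII-tubulin-labelled processes longer than 10 um on viable Hoechst-gated cells, was scored as decrease from DMSO. Cells were hESC (H9)-derived neurons given 48 h chemical exposure immediately after seeding.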
# [15] = ArunA_NOG_NeuritesPerNeuron: ArunA Biomedical's Neurite Outgrowth (NOG) Assay for Neurites Per Neuron (AID 2283758)
# Summary of the method: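 Differentiated human H9-derived neurons exposed to chemicals for 48 h from seeding, then stained with Hoechst and βIII-tubulin/DyLight 488. Automated imaging counted neurites (processes >10 um) per valid neuron; loss of signal versus DMSO scored.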
# [16] = target: zebrafish Estrogen Receptor (ESR1), esr1 (gene 259252) (UniProt P57717); assay: ATG_zfER1_XSP1: Attagene TRANS-FACTORIAL Multi-Species (XSP1) HepG2 Assay for zebrafish Estrogen Receptor (ESR1) (AID 2283772)
# Sequence of zebrafish Estrogen Receptor (ESR1), esr1 (gene 259252) (P57717 whole entry, looked up, the tested form may be a part): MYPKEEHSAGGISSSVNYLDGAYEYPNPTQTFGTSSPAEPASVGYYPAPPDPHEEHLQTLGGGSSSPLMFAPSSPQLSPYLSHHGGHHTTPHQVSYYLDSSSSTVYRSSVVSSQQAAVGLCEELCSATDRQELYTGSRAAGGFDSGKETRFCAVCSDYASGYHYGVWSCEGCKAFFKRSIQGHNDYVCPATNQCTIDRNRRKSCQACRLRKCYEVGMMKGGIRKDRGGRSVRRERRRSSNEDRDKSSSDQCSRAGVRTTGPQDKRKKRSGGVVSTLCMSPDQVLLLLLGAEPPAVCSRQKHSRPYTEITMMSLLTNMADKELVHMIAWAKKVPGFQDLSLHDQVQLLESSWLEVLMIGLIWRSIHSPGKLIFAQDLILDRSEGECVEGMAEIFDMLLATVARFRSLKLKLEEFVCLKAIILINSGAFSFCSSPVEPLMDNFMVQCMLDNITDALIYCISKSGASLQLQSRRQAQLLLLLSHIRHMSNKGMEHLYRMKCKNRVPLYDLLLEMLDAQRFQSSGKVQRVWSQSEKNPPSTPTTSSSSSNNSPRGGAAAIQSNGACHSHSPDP
# Summary of the method: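 Transfect HepG2 with GAL4-UAS multi-reporter constructs; treat 24 h (medium carries 3 nM 6-alpha-fluorotestosterone); extract RNA, reverse-transcribe, PCR-amplify, FAM-label, digest with HpaI; resolve by capillary electrophoresis and compare against DMSO baseline.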
# [17] = ACEA_AR_agonist_AUC_viability: ACEA Biosciences xCELLigence Real-Time Cell Analysis on Androgen Receptor Agonism for Viability (AID 2283775);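 on AC50: viability read 80 hours after compound addition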
# Summary of the method: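 Viability endpoint from xCELLigence impedance in 22Rv1 prostate cells at 80 h. Eight-point series, 100 uM maximum final.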
# [18] = ArunA_CellTiter_hNC: Viability Assessment in the ArunA Biomedical's Oris Neural Crest (hNC) Cell Migration Assay (AID 2283752)
# Summary of the method: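 Cytotoxicity endpoint run alongside the migration assay: neural crest cells on Matrigel, 60,000 per well, preincubated 16 h at 37C, treated 72 h; CellTiter Aqueous One signal loss relative to DMSO.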
# [19] = ArunA_NOG_BranchPointsPerNeurite: ArunA Biomedical's Neurite Outgrowth (NOG) Assay for Branch Points Per Neurite (AID 2283759)
# Summary of the method: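 Automated image analysis traced neurites (processes >10 um) from valid cell bodies after Hoechst and βIII-tubulin staining. hNN cells from H9 embryonic stem cells, 48 h exposure. Fitted bidirectionally against DMSO.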
smiles,measurement,setting,value
C[C@]12CCC(=O)C[C@@H]1CC[C@@H]1[C@@H]2CC[C@]2(C)[C@@H](O)CC[C@@H]12,outcome,[1],inactive
same,outcome,[2],inactive
same,AC50,[3],0.282 µM (active)
same,AC50,[4],0.177 µM (active)
same,AC50,[5],0.0358 µM (active)
same,AC50,[6],1 µM (active)
same,AC50,[7],1.31 µM (active)
CC(C)(C)c1cc(O)ccc1O,outcome,[8],inactive
same,outcome,[9],inactive
same,outcome,[10],inactive
same,AC50,[2],16.8 µM (active)
same,AC50,[11],33.7 µM (active)
same,AC50,[12],35.8 µM (active)
same,outcome,[13],inactive
same,outcome,[14],inactive
same,outcome,[15],inactive
same,outcome,[16],inactive
same,AC50,[6],20 µM (active)
same,AC50,[7],22.4 µM (active)
same,AC50,[17],90.9 µM (active)
O=[N+]([O-])c1ccc(O)c([N+](=O)[O-])c1,outcome,[8],inactive
same,AC50,[9],31.1 µM (active)
same,outcome,[10],inactive
same,AC50,[2],29.6 µM (active)
same,AC50,[17],50 µM (active)
Nc1ccc(-c2ccc(N)c(Cl)c2)cc1Cl,outcome,[1],inactive
ClCC(Cl)CCl,outcome,[8],inactive
same,outcome,[9],inactive
same,outcome,[10],inactive
same,outcome,[2],inactive
same,outcome,[18],inactive
same,outcome,[11],inactive
same,outcome,[19],inactive
C[C@]12CC[C@H](O)CC1=CC[C@@H]1[C@@H]2CC[C@]2(C)C(=O)CC[C@@H]12,outcome,[1],inactive
C[C@@H]1C[C@@H]([C@H](O)CC2CC(=O)NC(=O)C2)C(=O)[C@@H](C)C1,AC50,[8],4.59 µM (active)
same,AC50,[9],0.92 µM (active)
same,AC50,[10],2.9 µM (active)
same,outcome,[1],inactive
same,AC50,[2],17.9 µM (active)
same,AC50,[17],2.1 µM (active)
C=C(C)C(=O)[O][Sn]([CH2]CCC)([CH2]CCC)[CH2]CCC,AC50,[8],0.494 µM (active)
same,AC50,[9],0.266 µM (active)
same,AC50,[10],0.441 µM (active)
same,AC50,[2],1.54 µM (active)
same,AC50,[17],1.43 µM (active)
C(=NC1CCCCC1)=NC1CCCCC1,outcome,[1],inactive
CCOP(=S)(OCC)Oc1nc(Cl)c(Cl)cc1Cl,AC50,[1],93.2 µM (active)
same,outcome,[2],inactive
same,AC50,[17],83.9 µM (active)
CN(C)N=O,outcome,[2],inactive
same,outcome,[17],inactive
CCC1(c2ccc(N)cc2)CCC(=O)NC1=O (configuration not stated),outcome,[1],inactive
same,outcome,[17],inactive
CC(C)C1CCC(Cc2ccc(Cl)cc2)C1(O)Cn1cncn1 (configuration not stated),outcome,[17],inactive
CC(C)(OO)c1ccccc1,outcome,[2],inactive
same,outcome,[17],inactive
NC(=O)O,outcome,[2],inactive
same,outcome,[17],inactive
COP(=O)(OC)O/C(=C\Cl)c1cc(Cl)c(Cl)cc1Cl,outcome,[1],inactive
same,AC50,[6],73.9 µM (active)
same,outcome,[17],inactive
Clc1ccc(C2(Cn3cncn3)CC(Br)CO2)c(Cl)c1 (configuration not stated),outcome,[17],inactive
